Experimental data: PubChem BioAssay (NCATS)
Inconclusive results are not listed. Calls of active or inactive are those of the source. The call rests on the fitted dose curve; in most records, active means well fitted cell-killing curve with a large enough effect; inconclusive means small, poorly fitted or top-dose-only effect; inactive means no such curve, though single readings can be large or run the other way.

Experiment: qHTS of pediatric cancer cell lines to identify multiple opportunities for drug repurposing: Primary screen for OHS-50 cells (AID 1347103); further: nearly all actives have a fitted effect of over 40% in size;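 on activity change, negative = cytotoxic: plate controls were DMSO neutral control for no effect and bortezomib positive control for full effect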
Conditions: OHS-50 osteosarcoma viability, CellTiter-Glo luminescence, 48 h; series mostly up to 57.3 µM; activity change, negative = cytotoxic: at the top concentration
Outline: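 Cells (500-1,000/well) rested 5 h, then received compounds for 48 h; metabolically active cells were measured by CellTiter-Glo luminescence. Final concentrations spanned up to 46 µM (MIPE, 11-point) or 0.59 nM-46 µM (NPC, 8-point) in primary screens, 11-point in follow-ups.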
Potency means the concentration at half of the fitted maximal effect.

Row | Compound | Potency | activity change, negative = cytotoxic
1 | CN(C)CCOC1=Cc2ccccc2Sc2ccc(Cl)cc21 | 24.6 µM (active) | 
2 | CCCC(=O)O[C@]1(C(=O)CCl)[C@@H](C)C[C@H]2[C@@H]3CCC4=CC(=O)C=C[C@]4(C)[C@@]3(F)C(=O)C[C@@]21C | 13.8 µM (active) | 
3 | COC(=O)c1cc(Cl)c(NC(C)=O)cc1OC |  | 7.57% (inactive)
4 | CC(=O)/C=C/C=C1/C2CCC(C2)C1(C)C (stereo not drawn) |  | 11.7% (inactive)
5 | C#Cc1ccc(-c2ccccc2F)cc1 |  | 9.37% (inactive)
6 | CC(C(O)c1ccccc1)N(C)CCOC(c1ccccc1)c1ccccc1 (stereo not drawn) | 27.6 µM (active) | 
7 | CC(COc1ccccc1)NN (stereo not drawn) |  | 11.9% (inactive)
8 | COc1ccc(-n2nc(CCC(=O)N(C)O)cc2-c2ccc(Cl)cc2)cc1 | 19.5 µM (active) | 
9 | CC[C@@H]([C@H](C)O)n1ncn(-c2ccc(N3CCN(c4ccc(OC[C@@H]5CO[C@@](Cn6cncn6)(c6ccc(F)cc6F)C5)cc4)CC3)cc2)c1=O | 13.8 µM (active) | 
10 | O=C1NC2CCCCN2C12CCN(CCCN1c3ccccc3CCc3ccc(Cl)cc31)CC2 (stereo not drawn) | 27.6 µM (active) | 
11 | CC(C)(C)C(=O)OCOC(=O)C1N2C(=O)CC2S(=O)(=O)C1(C)C (stereo not drawn) |  | 2.31% (inactive)
12 | CCCCCCCCCCCC[N+](C)(C)Cc1ccccc1 | 1.74 µM (active) | 
13 | Cc1cc(C(C)(C)C)c(O)c(C(C)(C)C)c1 |  | 9.8% (inactive)
14 | CC(C)(C)C1CCC(CC2=C(O)c3ccccc3C(=O)C2=O)CC1 (stereo not drawn) | 3.89 µM (active) | 
15 | CC(=O)c1ccc(O)c(C(N)=O)c1 |  | 20.5% (inactive)
16 | CCN(CC)CCN |  | 9.27% (inactive)
17 | CCN(CC)CC(=O)Nc1c(C)cccc1C(=O)OC |  | -9.67% (inactive)
18 | Nc1cccc2c(N)cccc12 | 31.7 µM (active) | 
